Screening results deposited in PubChem by National Center for Advancing Translational Sciences (NCATS).
Pol iota inh: inhibitors of human DNA polymerase iota | Q9UNA4 | Pol iota fluorescent replication assay, 10 min | Potency, µM (titrated, usually from 115 µM), for inactives: at the top dose activity, negative = inhibition, usual class: inhibitors | hit rate 1% among 390,000; further: potency means the concentration at half of the fitted maximal effect
Target sequence (Q9UNA4 whole entry, looked up): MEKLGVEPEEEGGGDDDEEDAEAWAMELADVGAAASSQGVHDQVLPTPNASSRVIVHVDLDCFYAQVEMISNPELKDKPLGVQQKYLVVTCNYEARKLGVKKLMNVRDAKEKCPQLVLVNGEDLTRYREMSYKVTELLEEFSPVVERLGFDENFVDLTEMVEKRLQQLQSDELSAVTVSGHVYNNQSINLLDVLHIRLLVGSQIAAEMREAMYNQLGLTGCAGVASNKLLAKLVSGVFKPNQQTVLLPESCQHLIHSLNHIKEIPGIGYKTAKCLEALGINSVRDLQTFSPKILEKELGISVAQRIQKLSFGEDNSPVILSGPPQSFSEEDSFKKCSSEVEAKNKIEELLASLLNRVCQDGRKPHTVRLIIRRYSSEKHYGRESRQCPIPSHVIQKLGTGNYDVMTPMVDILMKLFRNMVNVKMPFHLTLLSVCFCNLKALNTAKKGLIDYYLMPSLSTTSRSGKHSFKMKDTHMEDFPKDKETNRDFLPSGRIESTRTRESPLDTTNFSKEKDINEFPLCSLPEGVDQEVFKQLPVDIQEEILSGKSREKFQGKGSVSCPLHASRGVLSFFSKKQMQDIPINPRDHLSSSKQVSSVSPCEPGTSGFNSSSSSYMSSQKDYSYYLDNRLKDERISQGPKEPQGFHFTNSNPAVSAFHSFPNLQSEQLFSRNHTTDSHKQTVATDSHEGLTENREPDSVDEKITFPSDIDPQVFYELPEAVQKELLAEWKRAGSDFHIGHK
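Pol iota at 10 nM preincubated 15 min with compounds at room temperature; reaction started with fluorescent substrate, 50 nM final. Fluorescence read kinetically at 0 and 10 min; buffer-only wells as negative control.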
PI5P4K alpha inh: inhibitors of human PI5P4K alpha | P48426 | PI5P4Kalpha enzyme, ADP-Glo luminescence, 60 min; active compounds read low | max response, % | hit rate 1.2% among 330,000 | AID 652105; active means max response of -50% or lower; inconclusive means between -30% and -50%; inactive means -30% or higher; further: value at the top dose of about 77 µM; on the % scale 0 is the no-effect control and ±100 the full control effect
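Luminescence from ADP-Glo served as readout of PI5P4Kalpha activity in a qHTS format. Reaction: enzyme, substrate, compound, ATP at 5 microM final, 60 min at RT.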
POLK inh: blocks human DNA polymerase kappa activity; Q9UBT6; purified Pol kappa, fluorescent DNA synthesis assay, 10 min; Potency, µM (doses to about 107 µM), for inactives: at the top dose activity, negative = inhibition, hits mostly inhibitors; hit rate 0.53% among 400,000; AID 588579; further: potency means the concentration at half of the fitted maximal effect; on the % scale 0 is the no-effect control and ±100 the full control effect
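Pol kappa 10 nM + cpd, 15 min RT; start w/ substrate 50 nM final; fluorescence kinetic read, 0 and 10 min. Neg ctrl: buffer, no enzyme.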
Pol eta inh: inhibitors of human DNA polymerase eta; Potency, µM (highest dose often 114 µM), inactives show top-dose activity change, negative = inhibition, hits mostly inhibitors; hit rate 1.2% among 390,000; Q9Y253; recombinant Pol eta, fluorescent DNA replication assay; further: potency means the concentration at half of the fitted maximal effect; on the % scale 0 is the no-effect control and ±100 the full control effect
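Pol eta at 10 nM preincubated with compounds 15 min at room temperature; reaction started with fluorescent substrate (50 nM final) and read kinetically at 0 and 10 min.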
WRN helicase inh: inhibitors of human WRN helicase. Q14191. WRN helicase unwinding, fluorescent forked duplex, kinetic. Potency, µM (doses to about 114 µM), for the others: at the top dose activity change, negative = inhibition, actives largely listed as inhibitors. hit rate 0.46% among 360,000. AID 651768; further: potency means the concentration at half of the fitted maximal effect; on the % scale 0 is the no-effect control and ±100 the full control effect; nearly all actives have a fitted effect of over 55% in size
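Enzyme (20 nM final) and test compound sit together 15 min at room temperature before substrate addition. Substrate is a single-forked duplex oligonucleotide (100 nM) labelled with fluorophore and quencher, with 2 mM ATP; helicase unwinding raises red fluorescence, read kinetically.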
Pol beta inh: DNA polymerase beta (human) inhibition; P06746; Potency, µM (series often up to 114 µM), for inactives: at the top dose activity change, negative = inhibition, actives largely listed as inhibitors; AID 485314; Pol beta primer extension/strand displacement, fluorescence kinetic; hit rate 1.3% among 340,000; further: potency means the concentration at half of the fitted maximal effect; on the % scale 0 is the no-effect control and ±100 the full control effect
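Enzyme-only controls used 10 nM Pol beta; buffer lacking enzyme served as negative control. Compound preincubated 15 min, then 50 nM substrate added; 0 and 10 min reads at room temperature.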
Active calls of the source: *; ? = inconclusive; . = no result given; [ ] = dose if it differs, or a comment. Only some compounds are listed: those with a hit (about 2.8% of all), similar ones and a draw of the others. Unless noted, the call rests on the fitted dose curve; in most records, active means well fitted curve in the direction sought with a large enough effect; inconclusive means small, poorly fitted or top-dose-only effect, or another doubt; inactive means no such curve, though single readings can be large; an effect the other way counts as inactive or inconclusive.

SMILES	Pol iota inh	PI5P4K alpha inh	POLK inh	Pol eta inh	WRN helicase inh	Pol beta inh
COc1ccccc1-n1c(SCC(=O)Nc2ccccc2C)nc(O)cc1=O	56µM*	.	-19%	-9%	-13%[57.1 µM]	1%
COc1ccc(Br)cc1/C=N/N1C(=O)CSC1=S	?	?	-22%	1%	-17%	19%
Cc1onc(-c2ccccc2)c1C(=O)Nc1nnc(COc2ccc(Cl)cc2)s1	-7%	?	-14%	-5%	56µM*	-10%
O=C(O)[C@@H]1[C@H]2C[C@H]3c4[nH]c5ccccc5c4CCN3C[C@@H]2CC[C@@H]1O	?	0	?	79µM*	10%	.
CCN(CC)CCOC(=O)c1ccc(N/C=C(/C#N)c2nc(-c3cc4ccccc4oc3=O)cs2)cc1	?	?	-28%	-37%	-24%	-12%
CCCn1c(=S)[nH]c2sc3c(c2c1=O)CCCC3	11%	-13	-14%	7%	-26%	10%
CN(C)S(=O)(=O)N(CC(=O)NCCSc1ccc(Cl)cc1)c1ccccc1	?	.	-28%	?	.	22µM*
COc1ccccc1OCC(=O)N/N=C/C=C/c1ccc([N+](=O)[O-])o1	79µM*	2	?	?	-24%	32µM*
COc1ccc(C)cc1NC(=O)NNC(=O)c1cc2ccccc2cc1O	-26%	-27	-13%	-1%	-14%	79µM*
CSc1ccc(/C=N/Nc2nc(C)cc(=O)[nH]2)cc1	95%	4	-6%	?	-18%	1%
Cc1ccc(Cn2c(=S)[nH]c3ccc(N4CCOCC4)cc3c2=O)o1	14µM*	.	?	-21%	?	6%
O=C1CCCC/C1=C\Nc1ccc(O)cc1	25µM*	.	-3%	-3%	-4%	-4%
OCCN=c1cc(-c2ccccc2)oc2ccc(Cl)cc12	?	0	-8%	2%	-5%	89µM*
O=C(O)CSc1c2c(nc3cc(C(=O)Nc4ccc(F)c(Cl)c4)ccc13)CCC2	50µM*	.	?	?	.	?
COc1ccc(OC)c(NC(=O)c2c(NCc3ccc(C)o3)sc3c2CCCCC3)c1	28µM*	.	0%[60.1 µM]	-21%	.	-5%
CCCCNC(=O)C1(C)CCCCN1C(=O)c1ccc2c(c1)CCO2 (stereo unspecified)	.	0	.	.	-1%	.
N#Cc1ccc(NC(=O)CSc2nc3[nH]c(=O)cc(O)c3s2)cc1	?	-8	?	?	-7%	.
N#CC1=C(N)Oc2n[nH]c(-c3ccccc3)c2C1c1cccnc1 (stereo unspecified)	?	?	-2%	8%	-9%	-17%
Cc1cc(C)c2c(=O)n(CC(=O)Nc3cccc(F)c3)sc2n1	?	-67*	6%	2%	0%	2%
Cc1ccc(NC(=O)Cn2nnc(C(=O)NCCc3ccccc3)c2N)cc1C	89µM*	.	?	-24%	.	?
O=C(Nc1cccc(-c2cc3ccccc3oc2=O)c1)c1ccc(Br)o1	?	-11	-4%	?	-12%	2%
Cc1cnc(CN(C)C(=O)C2CCC(=O)N(CCc3ccc(Cl)cc3)C2)[nH]1 (stereo unspecified)	.	-2	.	1%	6%	.
CC(N)(Cc1ccc(O)c(O)c1)C(=O)O (stereo unspecified)	?	.	?	-3%[57.1 µM]	.	5.6µM*
NC(=O)COc1c(-c2ccco2)oc2ccccc2c1=O	91%	-3	-2%	0%	-12%	16%
O=C(NCc1ccccc1Cl)c1ccc2oc(=O)n(Cc3ccccc3)c2c1	-17%	.	2%[60.1 µM]	-13%	.	-20%
SMILES	Pol iota inh	PI5P4K alpha inh	POLK inh	Pol eta inh	WRN helicase inh	Pol beta inh
Cc1cc(C2C(C#N)=C(N)SC(N)=C2C#N)c(C)s1	?	-56*	-26%	?	?	-2%
O=C1NC(=Nc2cccc(O)c2)S/C1=C\c1cccc([N+](=O)[O-])c1	57%	-70*	-21%	?	-22%	-15%
COc1ccc(/C=C/C(=O)NCc2ccccn2)cc1	10%	4	-8%	-7%	-2%	33%
COC(=O)c1sc(S(=O)(=O)Nc2c(C)nn(C)c2C)c(C(=O)OC)c1C	-12%	3	-9%	-26%	4%	.
COc1ccc(/C=N/NC(=O)c2ccccc2O)cc1Cn1cc([N+](=O)[O-])cn1	-7%	-6	-4%	18%	-9%	56µM*
COc1ccc(-n2c(SC)nc(O)c(Cc3ccccc3)c2=O)cc1	-3%	.	-2%	3%	-5%	30%
COc1cc(-c2c(-c3ccc4c(c3)OCO4)noc2-c2ccsc2)cc(OC)c1OC	10%	.	7%	.	.	.
CCCCC1=CC2=C(c3ccco3)C(=O)C(C)(OC(=O)c3ccc(OC)cc3)C(=O)C2=CN1CCc1ccccn1 (stereo unspecified)	11µM*	-13	-15%	-24%	-21%	50µM*
CCN(Cc1cccc(S(=O)(=O)O)c1)c1ccc(C(=C2C=CC(=[N+](CC)Cc3cccc(S(=O)(=O)O)c3)C=C2)c2ccccc2S(=O)(=O)[O-])cc1	?	.	7.9µM*	.	.	.
CC[C@@H](C)C(N)C(=O)O (stereo partly specified)	.	.	19%[60.1 µM]	.	.	.
COc1ccc2nc3cccc(OC)c3nc2c1	49%	-7	-14%	?	0%[11.6 µM]	40µM*
N#CN=C1SCCS1	2%	-54*	-6%	-18%	?	12%
C[n+]1c(-c2ccccc2)cc2c(=Cc3ccccc3)c3ccccc3n21	50µM*	-50*	-11%	13%	?	.
Cc1csc2nc(COc3ccccc3NC(=O)c3ccccc3Cl)cc(=O)n12	19%	.	-13%	-4%	.	1%
O=C(CCCN1C(=O)/C(=C/c2ccccc2Cl)SC1=S)NCCCN1CCOCC1	?	6	-3%	-1%	89µM*	3%
CC1CCc2sc(-c3n[nH]c(=S)o3)cc2C1 (stereo unspecified)	9%	-68*	-1%	-7%	-2%	-3%
O=[N+]([O-])c1ccc(O)c(C=Nc2ccc3nc(-c4ccccc4)[nH]c3c2)c1	-12%	?	-15%	?	-32%	28µM*
Cc1nn2c(-c3cccc(NC(=O)CN4CCOCC4)c3)nnc2c2ccccc12	40µM*	.	1%[60.1 µM]	?	-5%[11.6 µM]	.
CC(=O)c1cccc(NCC(=O)N2CCN(S(=O)(=O)c3ccccc3)CC2)c1	49%	3	-14%	-24%	-2%	.
CC(C)Cc1ccc(CN2CCCC(NC(=O)CCN3CCCCC3=O)C2)cc1 (stereo unspecified)	2%	0	1%	-9%	5%	?
Nc1nccnc1C(=O)OCC(=O)Nc1ccc2[nH]c(=O)[nH]c2c1	20µM*	-10	?	22µM*	?	.
CCOC(=O)c1ccc(S(=O)(=O)Nc2nc3cc(S(=O)(=O)NC4=NCCCCC4)ccc3s2)cc1	14µM*	-54*	-3%	-5%	?	1%
